HIV Env fusion: inhibitors of HIV Env-mediated cell fusion; HeLa-JRFL Env/CEM21 cell fusion, luciferase; inhibition, % at 12.3 µM; actives 1.1% (n = 360,000); AID 651610;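 active means mean replicate inhibition score of at least 50 and every replicate individually at or above 50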
PAX8 reporter: inhibitors of PAX8 transcriptional activity in RMG-I cells; inhibition, % at 12.6 µM; AID 652154; actives 1.2% (n = 360,000); RMG-I TPO-luciferase reporter, SteadyGlo, 24 h;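 active means mean replicate inhibition at least 60% with every replicate also reaching 60%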;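 further: luciferase light reporting Pax8 driven TPO promoter activity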
Statin myotox sup: suppressors of simvastatin-induced myotoxicity in C2C12 myotubes; ATP luminescence, 48 h; scaled: DMSO 0, geranylgeraniol control 100; rescue of ATP level, % at 7.49 µM; actives 0.78% (n = 330,000);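 active means mean ATP rescue above about 67%, or every replicate alone reaching that limit, limit read from the data, passing the limit was not always enough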;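 further: myotubes were challenged with 10 µM simvastatin during compound exposure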
GSIS activator: primary screen for activators of insulin secretion dependent on glucose, INS-1E cells, GLuc reporter luminescence; actives 0.61% (n = 370,000); activation, % at 16.6 µM; INS-1E GLuc reporter insulin secretion, 2-3 h; AID 743287;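 active means lowest replicate activation of at least 40%, so every replicate reaches that level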
EWS-Fli inh: EWS/Fli transcriptional activity inhibition; inhibition, % at 12.6 µM; actives 0.67% (n = 350,000); A673 NR0B1-luciferase reporter, viability-normalised;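 active means mean inhibition of at least 50% after viability correction, with every replicate also passing that limit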;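 further: firefly luciferase signal divided by Alamar Blue viability fluorescence both relative to DMSO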
miR-122 sensor: blocks miR-122 activity in Huh7 sensor cells | Huh7 miR-122 Renilla luciferase sensor, 48 h; neutral wells = 0, positive control = 100 | activation (reporter increase), % at 12.5 µM | actives 0.3% (n = 340,000);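 active means mean replicate activation score at least 90 and every replicate individually at or above 90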;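 further: higher luciferase means less miR-122 activity so hits act as miR-122 inhibitors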
DNA binding: small molecule DNA binding by fluorescence polarization; AC35, µM (titrated, usually from 68 µM); actives 2% (n = 640); salmon sperm DNA acridine orange fluorescence polarization; shares compounds with EWS-Fli inh;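 active means fitted curve reaches a 35% signal fall AC35 below twice the sample's top valid tested dose, actives reach about 48 µM in these data; inactive means the rest, including activity in the rising direction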;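 further: lower polarization ratio signals compound binding to DNA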
Of the large screens only hits and unclear results are named; the others gave an inactive call (follow-up assays come after a bar, where shown). Compounds with a hit are over-represented: about 3.1% of the library has one in this group of screens.

CCOc1ccc(-c2c(C)n(-c3ccc(OCC)cc3)c3[n+]2CCCCC3)cc1	PAX8 reporter 87
C=C1C(=O)OC2CC3(C)OC3C3OC3C3=CC(OC3=O)C12 (stereo unspecified)	EWS-Fli inh 57.6 (no result: HIV Env fusion, PAX8 reporter, GSIS activator)
C=COCCn1c(C)c(C(C)=O)c2cc(O)ccc21	Statin myotox sup 113.4
CCC(C)C(=O)N[C@@H](c1ccccc1)[C@@H](O)C(=O)O[C@H]1C[C@@]2(O)[C@@H](OC(=O)c3ccccc3)C3[C@](C)(C(=O)[C@H](OC(C)=O)C(=C1C)C2(C)C)[C@@H](O)C[C@H]1OC[C@@]31OC(C)=O (stereo partly specified)	EWS-Fli inh 56.2 (no result: HIV Env fusion, PAX8 reporter, GSIS activator)
COC(=O)[C@H]1[C@H](CO)[C@H]2Cn3c(ccc(-c4cccc(F)c4)c3=O)[C@@H]1N2Cc1cccnc1	none (no result: HIV Env fusion)
CC1OC(OC2C(O)CC(OC3C(O)CC(OC4CCC5(C)C(CCC6C5CCC5(C)C(C7=CC(=O)OC7)C(O)CC65O)C4)OC3C)OC2C)CC(O)C1O (stereo unspecified)	HIV Env fusion 63
O=c1cccc2n1CC1CC2CN(c2nc(N3CCCCC3)nc(N3CCCCC3)n2)C1 (stereo unspecified)	HIV Env fusion 82 (no result: Statin myotox sup, miR-122 sensor)
CC(=O)OCC12CC(OC(=O)CC(C)C)C(C)=CC1OC1C(O)C(OC(C)=O)C2(C)C12CO2 (stereo unspecified)	HIV Env fusion 67, PAX8 reporter 102 (no result: Statin myotox sup)
CN1[C@@H]2CN(S(C)(=O)=O)C[C@H]1C2c1ccccc1 (stereo partly specified)	none (no result: HIV Env fusion, PAX8 reporter, Statin myotox sup, EWS-Fli inh, miR-122 sensor)
CC[C@@H]1C[C@H]2CC[C@H](O2)[C@H](C)C(=O)O[C@@H](C)C[C@@H]2CC[C@@H](O2)[C@@H](C)C(=O)O[C@H](C)C[C@H]2CC[C@H](O2)[C@H](C)C(=O)O[C@@H](C)C[C@@H]2CC[C@@H](O2)[C@@H](C)C(=O)O1	EWS-Fli inh 53.8 (no result: HIV Env fusion, PAX8 reporter, Statin myotox sup, miR-122 sensor) | DNA binding inactive
Cc1cc(C)cc(N2C(=O)NC(=O)/C(=C\C=C\c3ccco3)C2=O)c1	PAX8 reporter 65.6, EWS-Fli inh 61.1 (no result: HIV Env fusion) | DNA binding inactive
CC12CCC3C(CCC4(O)CC(O)CCC34C=O)C1(O)CCC2C1=CC(=O)OC1 (stereo unspecified)	PAX8 reporter 101, EWS-Fli inh 52, miR-122 sensor 96
O=[N+]([O-])c1ccc(N2CCCCCC2)c2nonc12	none (no result: miR-122 sensor)
COC(=O)[C@H]1[C@H](CO)[C@H]2Cn3c(ccc(-c4cccnc4)c3=O)[C@@H]1N2S(=O)(=O)c1ccccc1F	none (no result: HIV Env fusion)
COc1ccc(OC(=O)N(C)C[C@@H]2OCc3ccccc3-c3c(n(C)c4ccccc34)C(=O)N([C@@H](C)CO)C[C@@H]2C)cc1	none (no result: HIV Env fusion, Statin myotox sup, miR-122 sensor)
CC(C)NC(=O)N1C[C@@H]2C(c3ccc(Br)cc3)[C@H](C1)N2C (stereo partly specified)	none (no result: HIV Env fusion, PAX8 reporter, Statin myotox sup, EWS-Fli inh, miR-122 sensor)
CC12CC[C@H]3[C@@H](CCC4(O)C[C@H](O)CCC34/C=N/NC(=O)c3ccccc3Cl)C1(O)CCC2C1=CC(=O)OC1 (stereo partly specified)	none (no result: Statin myotox sup, miR-122 sensor)
CC12CCC3C(CCC4(O)CC(O)CCC34C=NO)C1(O)CCC2C1=COC(=O)C1 (stereo unspecified)	HIV Env fusion 105.1, PAX8 reporter 109.1, EWS-Fli inh 73.9 (no result: Statin myotox sup, GSIS activator) | DNA binding inactive
C[C@]12CC[C@H]3[C@@H](CC[C@]4(O)C[C@@H](O)CC[C@]34C=O)[C@@]1(O)CC[C@@H]2C1=CC(=O)OC1	PAX8 reporter 111.4, EWS-Fli inh 79.0 | DNA binding inactive
O=C1NC2C(=CC(O)C(O)C2O)c2cc3c(c(O)c21)OCO3 (stereo unspecified)	HIV Env fusion 64.5, EWS-Fli inh 54.4 (no result: PAX8 reporter, Statin myotox sup)
Cc1ccc(OC(=O)N(C)C[C@H]2OCc3ccccc3-c3c(n(C)c4ccccc34)C(=O)N([C@@H](C)CO)C[C@H]2C)cc1	none (no result: HIV Env fusion, Statin myotox sup, miR-122 sensor)
CC(C)NC(=O)N1C[C@@H]2C(c3ccccc3)[C@H](C1)N2C (stereo partly specified)	none (no result: HIV Env fusion, PAX8 reporter, Statin myotox sup, EWS-Fli inh, miR-122 sensor)
CC1=CC(=C2C(=O)NC(=S)NC2=O)C=C(C(F)(F)F)N1Cc1ccccc1	EWS-Fli inh 54 (no result: Statin myotox sup, miR-122 sensor)
O=C1NC(=O)N(c2ccccc2)C(=O)/C1=C\C=C\c1ccccc1	EWS-Fli inh 57.7 (no result: Statin myotox sup, GSIS activator) | DNA binding inactive
Cc1cc2c(C(C)C)c(O)c(O)c(C=O)c2c(O)c1-c1c(C)cc2c(C(C)C)c(O)c(O)c(C=O)c2c1O	HIV Env fusion 61, PAX8 reporter 104, EWS-Fli inh 58 (no result: GSIS activator) | DNA binding inactive
